The record followed here is PubChem BioAssay AID1347423 (Functional Genomics Laboratory (NCATS/FGL), 2020).

Out of some 52,000 sequences screened, about 210 (0.4%) were called active.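 Rule for the calls: active = gene whose silencing raises cell survival under the drug, median off-target-corrected z-score across its silencing RNAs 2 or more; inactive = the rest.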 Shown is part of a subset that was picked to be rich in actives.

The nature of this experiment: Resistance to Poly (ADP-Ribose) Polymerase inhibitor: Gene Identification via Genome-wide siRNA Screen. The conditions noted are these: mouse BRCA2 R2336H ES cells, olaparib, CellTiter-Glo viability; hits give high values. The essentials: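 Genome-wide siRNA screen (3 siRNAs/gene, 20 nM) in mouse ES cells carrying hypomorphic BRCA2 R2336H; olaparib 500 nM added 48 h post-transfection, CellTiter-Glo viability 72 h later. Normalized to plate-median negative control; MAD z-scores, gene median, seed-adjusted.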
On the technique in general: ATP-based viability assays read luminescence as a measure of living cells.
For the sequence CACUCUUGAUACAAAUGAGTT against Ifna6T, the z-score was 0.264 (inactive).
Take GGCAUUGUAGAGAUGACUCTT against 4732479N06Rik: the z-score was 1.16 (inactive).
Regarding GGCUCUCUUAGUUGUAUCATT against Mrpl35, the z-score was -1.03 (inactive).
Turning to GGACAGAGCGUGCACUAGATT against Pqlc2, the z-score was 0.262 (inactive).
For the sequence GCUGAAAAUACAAUCUCUGTT against Capn3, the z-score is 2.18 (inactive).
The result for CCAGAAACAUACGAAGAUUTT against Khdrbs1 reads 2.31 (active).
For GCUUGGAAGACUGUAAACUTT against 4921521K07Rik, the z-score is 0.958 (inactive).
In the case of CCCACAGGGAUUUAUUUAUTT against Slc37a1, the z-score is 1.36 (active).
Regarding GGCUUUUUCCUCUACCCACTT against Trhde, the z-score is 0.762 (inactive).
Take GGGUUCCUCCUUUCACAGATT against Ppia: the z-score was -0.754 (inactive).
To GCUGAGGGUUGAUUAGUGGTT against H2-Bl belongs -1.2 (inactive); to GGAUGUUAUAAGAUUGCGUTT against Rnf170, -0.646 (inactive); to GGAAAGAAAAAAGAUGGUCTT against Riok1, -1.05 (inactive).
On to “GGCGAUCUAUCACACUGUGTT against Chst7”, for which the z-score was 1.39 (inactive).
Turning to UAGCCAUCGCUCUUUCUUATT against Olfr594, the z-score was -0.973 (inactive).
The result for GGGAGAAGAAGAUACACCATT against Usp47 reads 2.16 (active); that for GCAAGGUGCACCUAAAGCATT against Egr4, -2.04 (inactive).
With GGUACUGGAGAAAGUCAAGTT against Pik4cb, the z-score was 0.097 (inactive).
As to GGAGACGUGUCUGAAAGACTT against Glp2r, the z-score is -0.752 (inactive).
Turning to GGGCACAACUUCAACAGCUTT against Cklfsf8, the z-score is 1.53 (inactive).
GGGACUUUUUUUGAAUCCUTT against Ndrg3: the z-score was 0.835 (inactive).
GGGAAAAAUAUCAGUUAUGTT against Khdrbs1: the z-score is 1.08 (active).
To GGAACAUAGUAGCAUGCCATT against Leprel2 belongs -0.442 (inactive).
Regarding “GCUUUUGAUAUUCCACGUUTT against Pole2”, the z-score is -0.0546 (inactive).
In the case of CGUUGAUUUCCAAAGCUGUTT against Kcnc2, the z-score is 0.168 (inactive).
CCUUCAUUUAUUCUACGAGTT against LOC244556: the z-score is 0.476 (inactive).
Regarding CCAUUCGGACCAAAGUGUATT against 4930563C04Rik, the z-score was -1.48 (inactive).
On to GCGCAAAGGUGAAACGUAGTT against E030011O05Rik, for which the z-score was -0.0435 (inactive).
In the case of GGGCUAUGUGCUCUUUUGUTT against Edg6, the z-score is 0.487 (inactive).
Take “GCCCUCAGGUGGUUCUUAATT against C030036P15Rik”: the z-score is -1.76 (inactive).
For CGCUGAAAUAAAGACCAGATT against 2400010G15Rik, the z-score is 1.99 (active).
As for CCACUUUUUUAGAUCCCUGTT against AA960436, the z-score was -0.149 (inactive).
Take “GCAUUAUGACUCUAAUAGCTT against Olfr60”: the z-score was 0.536 (inactive).
“GGUUACCUGAGGUCAGUAGTT against Ifi1”: the z-score is -2.31 (inactive).
To “GGUUGACACAGAUGAAGAGTT against Rdh9” belongs -0.356 (inactive); to GGCUGAGAUCUGAAAUUGATT against Krt2-5, 0.59 (inactive); to GGAACAGUCUGAAAUACACTT against Usp18, 0.039 (active).
The result for “GGAAAAGACGGGAGAUUUGTT against Mbldc1” reads 0.0178 (inactive); that for GGCUUUGUGCUAAAAAAAATT against Pgm2l1, 0.12 (inactive).
For CCCAUUAUUGGCACUACAATT against LOC434285, the z-score is -0.98 (inactive).
The result for GGAGUACCUGGACAUUGUGTT against 1110032N12Rik reads 0.677 (inactive); that for “GGAUCCAAGUUCCUGGCUCTT against A330096I21Rik”, -0.601 (inactive).
Turning to GGAUGCUGUAACACUUUAUTT against Bcl6, the z-score is -1.71 (inactive).
As for GGCAGUGGCUUGGAUAAAUTT against 5730457F11Rik, the z-score was 2.83 (active).
Take CCUACUACCUCUGUCAACATT against Nme4: the z-score was 1.46 (inactive).
With “CGAUAAUUUGGCUAAGUAUTT against Pip5k3”, the z-score was 0.0345 (inactive).
In the case of GGCUAGAGACUUGGUUUUUTT against E430025L02Rik, the z-score is 1.23 (inactive).
To GGAAGAGAUGGAAUUAUUGTT against Sh3bp5 belongs -0.737 (inactive); to GGCCUUGGGAAGGAAAGAGTT against Mospd1, -1.74 (inactive); to “CCUAGAUUGAAAAUUGUCATT against 1700049G17Rik”, -0.329 (inactive).
To GCAAGAAGUAAUCAACUUUTT against Rqcd1 belongs 2 (active); to GGCUCAAGGACAGAUGAUGTT against Tra1, -0.94 (inactive); to GGAUGCUACGUUCUGCUAGTT against Bcat2, -0.76 (inactive).
In the case of CCAACUAUAACUCAGUCACTT against Ebf1, the z-score is 0.374 (inactive).
Turning to GGAUCCAAGCAUUAUAGUGTT against LOC229512, the z-score was -0.425 (inactive).
As for “CGACAUGUAAAACUAUUGUTT against BC034097”, the z-score was 0.0442 (active).
For “GGACCAGAAAAUUCACUUUTT against Gdap2”, the z-score is -1.39 (inactive).
In the case of GGGAAUUGCUCACCUCCAUTT against Klre1, the z-score was -0.871 (inactive).
Take “GGGCAUCAGCAUUUGGUCATT against Pparbp”: the z-score is 1.17 (inactive).
As for GGGAUCGAUCAAUCAUAACTT against Tcfap2c, the z-score is 1.8 (inactive).
In the case of GGAGCUUCUAGAGAAGAUCTT against Leng5, the z-score was -2.29 (inactive).
Consider CGAUUUGGCCUUGAUGGGUTT against Wtip, for which the z-score is -0.561 (inactive).
To GGAGCAACAGCCAAAUACCTT against 1700001F22Rik belongs 0.124 (inactive); to GGUGAUAUUAUACAUUCACTT against Rnd1, 0.43 (inactive); to GCAUACAUAGCACUACAUATT against Olfr536, -0.0396 (inactive).
The result for GGCCAACUGAUUAAGAAACTT against Chrnb1 reads 2.28 (active); that for “CGAGUUCGGUAUGAGUGGATT against Clptm1”, -1.24 (inactive).
CGAAGCUGCAAAGGAGAAGTT against Igf1: the z-score was -0.732 (inactive).
For GGAAAUACCCUGAUAGCCATT against 9430077C05Rik, the z-score is -1.23 (inactive).
In the case of GGAGCAAUGUUGUCACAACTT against Fbln1, the z-score was -0.548 (inactive).
For GGAGAUGAACAAGGACCUATT against Apoa1, the z-score is 1.02 (active).
“GGUUGUGGAACUAGAAUAUTT against Wdr12”: the z-score was -1.25 (inactive).
In the case of GGUUAUCACUCCUCAACAATT against Foxp1, the z-score was -0.826 (inactive).
In the case of GGUCUAUACCAUCCUAUUGTT against Faim2, the z-score is -1.24 (inactive).
With “GGAAGAUGUCCAAACCCGCTT against Tm4sf7”, the z-score was 0.167 (inactive).
For the sequence CCAUUGCCAACAACUAGAUTT against Ela3b, the z-score is 2.87 (active).
Consider GGCCUUUCUGGAGAAGAUGTT against Stfa3, for which the z-score is -0.717 (inactive).
The result for GGAGCAAAUCCAGAGCAACTT against Actr8 reads 2.88 (active); that for GGUGGUCUGGUUCAAGGAUTT against Mylk, -0.558 (inactive).
On to CGAUGAUUCCAAGUUUGGCTT against Pinx1, for which the z-score is -0.772 (inactive).
GCUUAAAACAGACCAUUUUTT against 1700013G20Rik: the z-score was 0.824 (inactive).
As to “CCAUAUCCGUAGGUAUAUCTT against Htr2a”, the z-score is 1.02 (inactive).
For “GCUCAGACAUGUUCUUACCTT against BC037527”, the z-score is 0.547 (inactive).
Regarding GGGAUUUAACAACAUGUAATT against Slc20a1, the z-score was 2.29 (active).
Regarding GGAACUGAUAACCAGCCAGTT against 1700029B21Rik, the z-score is -0.44 (inactive).
As to “CCAGCAUAUCUACUGUUCUTT against V1rf2”, the z-score was -0.647 (inactive).
For CGUGCAUGCAAAUUAUGUATT against 4933417O08Rik, the z-score is -0.372 (inactive).
For the sequence GGAAGAUUUUUCAAAGGAUTT against Itgb6, the z-score was 2.51 (active).
To GCAAGUCCUACAAUACAACTT against Tk1 belongs -0.837 (inactive); to “CGAGGGAUAAGAGUCUACGTT against D4Bwg1540e”, -0.0629 (inactive).
On to GGACUGGUUCUUCAGUACCTT against Cradd, for which the z-score is 2.24 (inactive).
For CCGUAAUUGAUUCUUUACUTT against Kif3a, the z-score was 2.25 (active).
As for GGGAGAUCUUUAAGAGAAATT against Tcfap2a, the z-score is -0.65 (inactive).
Take GGGCUUCGAUGCUAUCAUCTT against 6430573F11Rik: the z-score is 0.734 (inactive).
For the sequence GCAUUUCUUUCUUGCCUUCTT against Olfr1276, the z-score is 0.613 (inactive).
Turning to GGAGUGUGAUCAAGUUCAUTT against Eya4, the z-score was 0.648 (inactive).
For CGUUUGCUCUAAAGCCAGGTT against BC004728, the z-score is 1.02 (inactive).
In the case of CCUGAUAUAUGACUUUGGCTT against Ntf5, the z-score was -0.0586 (inactive).
The result for GGUGUGCAUCAAGCGACUGTT against Cacng6 reads 1.29 (inactive).
On to GGAAAGAAUAUGAGAAUGCTT against Reck, for which the z-score was 2.07 (inactive).
To CCAUGUCCAAUGAGGACUUTT against Htr1b belongs 1.74 (active).
For “GGCUGCCUCGAAAUUACAATT against Lamb3”, the z-score is -1.79 (inactive).
The result for GGAAAGUGGUUUUGUCCACTT against Ing5 reads 1.74 (inactive).
In the case of “GGGCUGGAAUAAACUUGUCTT against Usp15”, the z-score was 1.51 (active).
Regarding GGAGAGGAAUGGUGUGUUATT against 4931428D14Rik, the z-score was -0.16 (inactive).
